Assay results as given in PubChem BioAssay AID2685 (National Center for Advancing Translational Sciences (NCATS), 2010).
The whole screen tested about 320,000 compounds, of which about 2,100 (0.66%) were called active. About 53% were inconclusive and are not listed. This is one part of a sample in which actives are shown more often than they occur. Calls come from the whole dose curve; as a rule, active = well fitted inhibition curve with a large enough effect in the signal ratio, with a control signal flat (not every such curve was filed as active); inconclusive = small, poorly fitted or top-dose-only effect, or effect the other way, or a change in a side signal; inactive = flat fitted curve, though single readings scatter; the % refers to the signal ratio.

Test: qHTS Assay for Lipid Storage Modulators in Drosophila S3 Cells;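 for cell number change: cells counted by Cell Tracker Red CMTPX staining in the red channel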; for lipid storage change, negative = inhibition: % is set by controls: 0 for no effect and ±100 for the full control effect
Settings: BODIPY lipid droplet fluorescence, 18-24 h, cells fed with added oleic acid; cell number change: measured here: cell count max response; series mostly up to 46.1 µM; lipid storage change, negative = inhibition: at the top concentration
Text: NIH Molecular Libraries Probe Production Centers Network [MLPCN] NIH Chemical Genomics Center [NCGC] MLPCN Grant: 1 R03 MH085686-01 Assay Submitter (PI): Beller, Mathias; Max-Planck-Institut fur Biophysikalische Chemie NCGC Assay Overview: Storing lipids as a reservoir for energy or the anabolism of elementary metabolites is a common feature of probably all cells and is conserved from bacteria to humans. The universal cellular lipid storage organelle is the so-called lipid storage droplet (LD). Although ubiquitous, LDs share a simple structure composed of a hydrophobic core that harbors the storage lipids, which is shielded by a droplet-specific phospholipid monolayer to which proteins are attached. The current model of LD biogenesis involves an incorporation of the lipid core into the membrane leaflets of the endoplasmic reticulum (ER) followed by a subsequent budding-like maturation of a LD, which ultimately pinches off. Once released, LD volume can increase by localized lipogenesis or fusion of existing droplet. Storage lipids are re-mobilized enzymatically by lipase activity. Lipase regulation in the adipocyte is heavily studied and involves multiple components including catecholamine signaling, the LD-associated proteins Perilipin and comparative gene identification (CGI-58) and at least two lipases named hormone sensitive lipase (HSL) and adipocyte triglyceride lipase (ATGL). LD regulation outside of the adipocyte is poorly understood and only few components are known. However, there is an urgent need to learn more about ectopic fat depots as mislocalized storage of lipids, for example in the liver or muscle, is an eminent health problem associated with insulin resistance or the metabolic syndrome. We developed a laser-scanning cytometer assay to enable 1,536-well screening and combined the results of the small molecules screen with an RNAi database based on lipid storage.
Triacsin C (Sigma-Aldrich T-4540), an inhibitor of long-chain fatty acyl CoA synthetase that blocks synthesis of triglycerides, was used as a positive control for lipid under-storage. A total of 23 nL of compound solution of different concentrations were transferred to the assay plates using a Kalypsys pin tool equipped with a 1,536-pin array containing 10-nL slotted pins (FP1S10, 0.457-mm diameter, 50.8 mm long; V&P Scientific). One microliter of oleic acid (400 uM) was added, and the plate was lidded with stainless steel rubber gasket lined lids containing pinholes. […] Fluorescence was detected by excitation of the fluorophores with a 488-nm laser on an Acumen Explorer (TTP Lab Tech). The total intensity in channel 2 (500-530 nm) reflected lipid droplet accumulation. Cells were detected using channel 3 (575-640 nm) with 5-um width and 100-um depth filters. The ratio of the number of objects in PMT channel 2 over the number of objects in PMT channel 3 was also calculated. Percent activity was computed relative to an internal control (100% inhibited lipid droplet deposition due to the presence of 20 uM Triacsin C), which was added to 32 wells/plate.
Potency is the fitted concentration of half-maximal effect.

Row | SMILES | lipid storage change, negative = inhibition | cell number change [%] | Potency | outcome
1 | CC1=C(C(=O)N2CCc3ccccc32)C2(CCC(C)CC2)OC1=O (centres undefined) | -2.81% (inactive) | -7.54 |  | 
2 | COc1cccc(CNC(=O)CC2Sc3ccccc3NC2=O)c1 (centres undefined) | -8.39% (inactive) |  |  | 
3 | Cc1ccc2c(c1)S/C(=C\c1cccc[n+]1C)N2CCO | -8.13% (inactive) | -6.57 |  | 
4 | CS(=O)(=O)N1N=C(c2ccccc2)CC1c1cccs1 (centres undefined) | 0.108% (inactive) | -4.84 |  | 
5 | COc1cc(NC(=O)CNc2ccc(Cl)c(S(=O)(=O)N3CCOCC3)c2)cc(OC)c1 | -3.31% (inactive) | -14.4 |  | 
6 | CC1Cc2ccccc2N1C(=O)COC(=O)C1=COCCO1 (centres undefined) | 8.97% (inactive) | -1.1 |  | 
7 | CCCCS(=O)(=O)N1CCC(C(=O)NCC2CCCO2)CC1 (centres undefined) | 0.205% (inactive) | 5.96 |  | 
8 | Cc1cccc(N2CC(C(=O)NCCC3=CCCCC3)CC2=O)c1C (centres undefined) |  |  |  | inactive
9 | CCCCCCCCNC(=O)c1cccnc1SCC(=O)Nc1ccc(OC)cc1OC |  | -25.3 | 20.6 µM (active) | 
10 | CCCC(C(=O)NCCC(C)C)N(Cc1ccc(OC)cc1)C(=O)c1snc(C(N)=O)c1N (centres undefined) | -29.9% (inactive) | -7.72 |  | 
11 | CN(C)c1ccc(CN(C(=O)c2cccs2)C2CCS(=O)(=O)C2)cc1 (centres undefined) |  | 15.9 |  | inactive
12 | CC(=O)N1CCc2cc(S(=O)(=O)CCC(=O)N3CCN(c4ccccn4)CC3)ccc21 | 11.4% (inactive) | 3.02 |  | 
13 | COc1ccc2[nH]c(=O)c(CN(Cc3cccnc3)Cc3nnnn3CC3CCCO3)cc2c1 (centres undefined) |  | -7.7 |  | inactive
14 | COc1ccc(-n2ncc(C(=O)NC3CC3)c2C2CCN(C(=O)OC(C)(C)C)CC2)cc1 |  | -6.59 | 9.2 µM (active) | 
15 | COc1ccc(N2C(=O)NC(NC(=O)C(C)(C)C)(C(F)(F)F)C2=O)cc1 (centres undefined) |  | -16.8 |  | inactive
16 | Cc1noc(C)c1COc1ccc(C(=O)N(C)CCOc2ccccc2)cc1 |  | -18.6 | 8.2 µM (active) | 
17 | COc1ccc(CC(=O)NC2CCN(Cc3nnnn3C(C)(C)C)CC2)cc1OC |  | -1.5 | 2.59 µM (active) | 
18 | COc1ccc(CC(=O)Nc2cccc(S(=O)(=O)N3CCCCCC3)c2)cc1OC |  | -6.09 | 20.6 µM (active) | 
19 | CCOc1cccc(CN2CCC(Oc3ccc(C(=O)NCc4ccccn4)cc3)CC2)c1 |  |  |  | inactive
20 | CN=C1S/C(=C\c2ccc(N3CCCC3)c(F)c2)C(=O)N1C | 4.4% [at 9.22 µM] (inactive) | 2.34 |  | 
21 | CCc1nc(SCC(=O)Nc2ccccc2)c2c(=O)n(C)c(=O)n(C)c2n1 |  | -27.3 | 7.31 µM (active) | 
22 | COc1ccc(C2/C=C\CN(S(=O)(=O)/C=C/c3ccccc3)[C@H](Cc3ccccc3)C(=O)N2Cc2ccc(F)cc2)cc1 (some centres undefined) | 13.6% (inactive) | 2.68 |  | 
23 | CC(C)(C)N(Cc1ccccc1)C(=O)COC(=O)c1ccc([N+](=O)[O-])o1 |  | -25.7 | 11.6 µM (active) | 
24 | O=C(Nc1ccc(Cl)cn1)Nc1ccc(Cl)cn1 |  |  |  | inactive

Row | SMILES | lipid storage change, negative = inhibition | cell number change [%] | Potency | outcome
25 | CCC(Sc1nc(C)cc(=O)[nH]1)C(=O)Nc1nc2c(s1)CCCC2 (centres undefined) |  | -8.37 | 14.6 µM (active) | 
26 | O=C(NCC1CCCC(CNC(=O)Nc2ccc(Cl)cn2)C1)Nc1ccc(Cl)cn1 (centres undefined) |  | -15.8 | 0.082 µM (active) | 
27 | COc1ccc(C2CC(c3cccs3)=NN2C(=O)CCC(=O)O)cc1 (centres undefined) | 2.58% (inactive) | -0.88 |  | 
28 | Cc1cc(Nc2ccc(F)c(F)c2)nc(-c2ccccc2O)n1 | -1.55% (inactive) | -20.3 |  | 
29 | CSc1nc(SCC(=O)O)c2c3c(sc2n1)COC(C)(C)C3 | 21.3% (inactive) | 9.24 |  | 
30 | CCC(O)CNc1nc(-n2nc(C)cc2C)nc2sc3c(c12)CCCC3 (centres undefined) |  | 1.08 |  | inactive
31 | CCOC(=O)C1(C)NC(c2cccc(C)c2)C2C(=O)N(c3ccccc3)C(=O)C21 (centres undefined) | 7.92% (inactive) | 1.72 |  | 
32 | Cc1ccc(C(=O)Nc2onc(C)c2C#N)cc1 |  |  |  | inactive
33 | Cc1cccc(OCC(=O)NCc2cc(C)nc3ccccc23)c1 | 5.62% (inactive) | -5.05 |  | 
34 | Fc1cccc(Cl)c1Cn1nnc2c(NCc3ccccn3)ncnc21 | -4.63% (inactive) | -17.4 |  | 
35 | Cc1ccc(S(=O)(=O)Nc2cc(C(C)C)c(O)cc2C)cc1 | 6.78% (inactive) | -20 |  | 
36 | Cc1ccc(NC(=O)c2cccc(C(F)(F)F)c2)cc1NC(=O)c1[nH]cnc1C(N)=O |  | -5.2 | 0.517 µM (active) | 
37 | CS(=O)(=O)NCCCCNc1ccc(C(F)(F)F)cc1[N+](=O)[O-] | 3.4% (inactive) | 4.42 |  | 
38 | O=C(Nc1ccc(Cl)cc1)C1CCC(=O)N1Cc1ccccc1Cl (centres undefined) |  | -16.5 |  | inactive
39 | COc1ccc(S(=O)(=O)N2CCN(C(=O)C3CC3)CC2)cc1 |  | 0.403 |  | inactive
40 | O=C(Cc1cccc(C(F)(F)F)c1)NCc1cccnc1 | -11.2% (inactive) | 16.2 |  | 
41 | COc1ccc(C(=O)Nc2cccc(S(=O)(=O)NC3=NCCCCC3)c2)cc1 | 10.1% (inactive) | -1.04 |  | 
42 | CC(C)(C)NC(=O)COC(=O)c1cc(S(=O)(=O)N2CCCCC2)ccc1N1CCOCC1 |  |  |  | inactive
43 | COc1ccc(OC)c(NC(=O)c2cc3n(n2)C(C(F)(F)F)CC(c2ccc4c(c2)OCO4)N3)c1 (centres undefined) |  | 16.6 |  | inactive
44 | Nc1nc(-c2ccccc2)c(-c2ccc([N+](=O)[O-])cc2)s1 | 20.9% (inactive) | 0.729 |  | 
45 | CC(=O)Nc1ccc(Nc2nc(C)cc(C)n2)cc1 | -1.44% (inactive) | 7.77 |  | 
46 | CCC(C)Nc1nc2c(C)cccn2c(=O)c1C=Nc1ccc(OC)cc1 (centres undefined) | 22.7% (inactive) |  |  | 
47 | COc1ccc(NC(C)=O)cc1NC(=O)c1ccc(Cl)cc1 | 0.28% (inactive) | 11.7 |  | 
48 | O=[N+]([O-])c1cccc(CN(CCO)Cc2ccccc2)c1 |  | -9.58 | 13 µM (active) | 
